The record followed here is PubChem BioAssay.

Assay [1] is described as follows: E. coli DRC41 culture turbidity changes, primary screen, E. coli filamentation inducer project, strain DRC41, OD650, 48 h (AID 1152).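 Further: E. coli MC1000 strain DRC41 lacking acrAB efflux pump and sulA.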 The conditions noted are these: E. coli DRC41 (acrAB sulA), higher = more signal, called active from +8 up or from −8 down.
Assay [2] in a line: small-molecule binders of probe aLefty1, primary screen, biochemical, small-molecule microarray, 635/667 nm fluorescence (AID 1153).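 Further: score merges spot fluorescence with signal-to-noise ratio from the scanned slide images.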 The conditions noted are these: higher = more signal.
Assay [3] in a line: PSAC antagonists in infected red cells, primary screen, cell-based, P. falciparum Indochina, OD700, 1 h (AID 1154). The conditions noted are these: P. falciparum Indochina infected RBC osmotic lysis, higher = more signal, called active from +8 up or from −8 down.
Assay [4] can be described thus: PSAC antagonists in infected red cells, primary screen, cell-based, P. falciparum Indochina, OD700, 2 h (AID 1155).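 Further: lysis reports solute entry through the parasite surface anion channel PSAC; channel blockers reduce lysis of infected cells.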 As to conditions: P. falciparum Indochina infected erythrocytes, osmotic lysis OD700; higher = more signal, called active from +8 up or from −8 down.
A short description of assay [5]: osmotic lysis modulators in infected erythrocytes, primary screen, PSAC antagonist project, cell-based, P. falciparum Indochina, OD700, 3 h (AID 1156). The conditions noted are these: higher = more signal, called active from +8 up or from −8 down.
Assay [6] can be described thus: PSAC antagonists in infected red cells, primary screen, cell-based, P. falciparum Indochina, OD700, 18 h (AID 1157). As to conditions: P. falciparum Indochina infected erythrocytes, osmotic lysis OD700, 18 h; higher = more signal, called active from +8 up or from −8 down.
Assay [7] in a line: modulators of S6 phosphorylation in cells, primary screen, cell-based, A549, cytoblot, luminescence, serum-stimulated (AID 1158).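 Further: serum-stimulated A549 lung adenocarcinoma cells; signal is phosphorylated S6 detected by cytoblot immunostaining with HRP secondary.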 As to conditions: A549 phospho-S6 cytoblot, 5 h, higher = more signal.
The target of assay [8] is NADPH oxidase 2 (Homo sapiens) (UniProt P04839). Description: NOX2-dependent H2O2 signal modulators, primary screen, NOX inhibitor project, cell-based, HEK293-NOX2, PMA-stimulated, Amplex Red fluorescence (AID 1159). Further: test concentration not given here. The conditions noted are these: 45 min, higher = more signal, called active from +8 up or from −8 down.
The target in assay [9] is NADPH oxidase 4 (Homo sapiens) (UniProt Q9NPH5). Description: NOX4-dependent H2O2 signal modulators, primary screen, NOX inhibitor project, cell-based, HEK293-NOX4, tetracycline-induced, Amplex Red fluorescence (AID 1160). As to conditions: 45 min, higher = more signal, called active from +8 up or from −8 down.
For assay [10], the target named is NADPH oxidase 5 (Homo sapiens) (UniProt Q96PH1). As to the kind of experiment: NOX5-dependent H2O2 signal modulators, primary screen, NOX inhibitor project, cell-based, HEK293-NOX5, Amplex Red fluorescence (AID 1161). The conditions noted are these: HEK293-NOX5, ionomycin, 45 min, higher = more signal.

The source made the active and inactive calls.

Sequence of NADPH oxidase 5 (Homo sapiens) (Q96PH1 whole entry, looked up): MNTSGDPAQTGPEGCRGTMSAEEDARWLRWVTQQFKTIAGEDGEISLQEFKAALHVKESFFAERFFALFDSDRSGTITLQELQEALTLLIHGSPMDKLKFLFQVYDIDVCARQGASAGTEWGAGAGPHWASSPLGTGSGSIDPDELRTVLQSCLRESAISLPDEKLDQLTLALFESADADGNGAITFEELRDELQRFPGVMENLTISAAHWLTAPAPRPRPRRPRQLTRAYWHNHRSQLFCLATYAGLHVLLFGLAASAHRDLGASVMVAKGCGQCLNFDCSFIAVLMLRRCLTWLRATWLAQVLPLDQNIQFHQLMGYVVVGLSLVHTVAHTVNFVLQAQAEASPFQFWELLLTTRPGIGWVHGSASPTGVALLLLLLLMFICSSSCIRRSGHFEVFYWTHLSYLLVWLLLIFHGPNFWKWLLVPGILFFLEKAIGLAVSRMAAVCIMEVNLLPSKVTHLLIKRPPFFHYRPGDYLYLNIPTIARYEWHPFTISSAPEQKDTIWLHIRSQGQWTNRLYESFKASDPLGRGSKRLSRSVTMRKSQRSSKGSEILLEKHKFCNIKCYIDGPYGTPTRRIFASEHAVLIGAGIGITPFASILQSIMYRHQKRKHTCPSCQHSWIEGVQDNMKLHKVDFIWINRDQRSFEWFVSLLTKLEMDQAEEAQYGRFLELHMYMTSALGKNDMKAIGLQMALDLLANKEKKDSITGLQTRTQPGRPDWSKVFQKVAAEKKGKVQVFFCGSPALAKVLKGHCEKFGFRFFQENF
Sequence of NADPH oxidase 2 (Homo sapiens) (P04839 whole entry, looked up): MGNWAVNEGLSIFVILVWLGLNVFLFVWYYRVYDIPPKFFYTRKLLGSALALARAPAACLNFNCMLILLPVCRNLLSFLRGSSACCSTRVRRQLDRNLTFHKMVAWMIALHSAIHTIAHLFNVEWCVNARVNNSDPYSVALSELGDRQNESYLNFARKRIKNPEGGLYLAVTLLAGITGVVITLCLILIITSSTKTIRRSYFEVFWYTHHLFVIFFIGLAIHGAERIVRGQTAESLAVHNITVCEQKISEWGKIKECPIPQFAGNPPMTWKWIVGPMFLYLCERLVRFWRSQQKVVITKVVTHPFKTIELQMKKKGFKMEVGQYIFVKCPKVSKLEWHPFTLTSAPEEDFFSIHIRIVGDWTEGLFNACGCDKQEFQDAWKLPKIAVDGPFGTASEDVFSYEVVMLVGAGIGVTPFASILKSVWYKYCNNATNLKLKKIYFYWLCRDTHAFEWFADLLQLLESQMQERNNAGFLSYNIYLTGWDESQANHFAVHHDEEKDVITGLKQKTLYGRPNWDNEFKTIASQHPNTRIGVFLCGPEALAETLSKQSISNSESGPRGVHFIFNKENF
Sequence of NADPH oxidase 4 (Homo sapiens) (Q9NPH5 whole entry, looked up): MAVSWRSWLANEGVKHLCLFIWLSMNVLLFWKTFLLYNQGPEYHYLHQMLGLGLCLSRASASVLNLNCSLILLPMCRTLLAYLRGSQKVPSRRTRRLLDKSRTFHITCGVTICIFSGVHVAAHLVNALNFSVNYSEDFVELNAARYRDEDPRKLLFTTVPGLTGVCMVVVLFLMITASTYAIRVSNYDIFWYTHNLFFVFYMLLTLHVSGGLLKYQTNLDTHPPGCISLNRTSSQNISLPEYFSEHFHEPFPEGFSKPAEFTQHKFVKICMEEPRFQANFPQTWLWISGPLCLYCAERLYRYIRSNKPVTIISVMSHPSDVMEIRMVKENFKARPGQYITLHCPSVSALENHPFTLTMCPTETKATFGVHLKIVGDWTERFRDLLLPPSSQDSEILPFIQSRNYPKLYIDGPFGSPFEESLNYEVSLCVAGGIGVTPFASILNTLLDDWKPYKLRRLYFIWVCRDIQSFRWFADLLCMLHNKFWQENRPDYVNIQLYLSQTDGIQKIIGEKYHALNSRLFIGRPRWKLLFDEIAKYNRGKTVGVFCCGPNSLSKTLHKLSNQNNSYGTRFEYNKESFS

For `CN(C)CCCN1C(=O)[C@@]2(Cc3ccccc31)c1ccccc1C(=O)N(Cc1ccccc1)[C@H]2c1ccc(CO)cc1`, the z-score in [1] was 0.0234 (inactive); in assay [3], -0.0561 (inactive); in assay [4], -0.952 (inactive); in assay [5] it was 0.182 (inactive); in assay [6], -1.33 (inactive); in [7] it was 2.05. Besides, the results for the z-score in assay [8], in assay [9] and in assay [10] were -2.34 (inactive), -2.82 (inactive) and -2.96, respectively. Also, in assay [2], the composite z-score was -0.193.

On to `C=CCC(OC(C)=O)[C@@H]1[C@@H](N(Cc2cccc3ccccc23)C(=O)c2ccc(C)cc2)c2cc(OCCCO)ccc2N1C(=O)c1ccc2ccccc2c1` (stereo not given in full), for which the z-score in [1] is 2.04 (inactive); in [3], 0.306 (inactive); in assay [4], -0.171 (inactive); in [5] it was -1.1 (inactive); in assay [6], -0.888 (inactive); in assay [7] it was 1.86. Also, the z-score in assay [8] was -1.14 (inactive); in assay [9], 0.935 (inactive); in assay [10], 2.64. The same compound displayed a composite z-score in assay [2] of 0.25.

With `C=C(/C(=C/C[C@@H](OC(=O)c1ccncc1)c1ccccc1OCCO)c1cnc2ccccc2c1)C(C)C`, the z-score in [1] is -0.592 (inactive); in assay [3] it was 10 (active); in assay [4], 4.55 (inactive); in assay [5] it was -1.59 (inactive); in assay [6], 1.44 (inactive); in [7] it was -0.174. The z-score in [8] was -2.57 (inactive); in assay [9], -1.11 (inactive); in assay [10], -2.56. The compound further gave a composite z-score in [2] of 0.454.

As for `COC(=O)[C@@]1(Cc2ccc(OC)cc2)[C@H]2c3cc(C(=O)N4CCCC4)n(CCF)c3C[C@H]2CN1C(=O)c1ccccc1`, the z-score in assay [1] is -1.28 (inactive); in [3], 10.4 (active); in [4], 1.42 (inactive); in assay [5], 2.39 (inactive); in assay [6], 1.13 (inactive); in assay [7], 0.181. Moreover, the z-score in [8] is -0.201 (inactive); in assay [9], -2.52 (inactive); in assay [10], -3.65. In assay [2], this compound registered a composite z-score of 2.49.

As to `COCCCNC(=O)[C@@]1(Cc2ccccc2)COC(c2ccc(OCCCO)cc2)=N1`, the z-score is 1.76 (inactive) in [1]; 22 (active) in [3]; 4.97 (inactive) in assay [4]; 1.12 (inactive) in assay [5]; 1.04 (inactive) in assay [6]; -0.194 in assay [7]. The z-score in [8] was -1.25 (inactive); in assay [9], 1.05 (inactive); in assay [10], -0.909. In assay [2], this compound showed a composite z-score of 1.1.

As to `C=CCC(OC(C)=O)[C@@H]1[C@@H](N(Cc2ccc(-c3ccccc3)cc2)C(=O)Cc2ccc(OC)cc2)c2cc(OCCCO)ccc2N1C(=O)c1ccc(-c2ccccc2)cc1` (stereo not given in full), the z-score is 0.769 (inactive) in assay [1]; 1.09 (inactive) in assay [3]; 0.969 (inactive) in [4]; 0.0304 (inactive) in [5]; 0.406 (inactive) in assay [6]; 1 in assay [7]. Besides, the z-score in assay [8] was 0.713 (inactive); in assay [9], 0.878 (inactive); in assay [10], 2.49. Moreover, the composite z-score in assay [2] was found to be 0.587.

Turning to `COc1ccccc1CN1C(=O)c2ccccc2[C@@H](C(=O)NCC(C)C)[C@@H]1c1ccc(CO)cc1`, the z-score in assay [1] was 1.08 (inactive); in [3], 1.12 (inactive); in assay [4], 0.157 (inactive); in assay [5] it was 1.23 (inactive); in [6], 0.206 (inactive); in assay [7], -0.195. Besides, the figures for the z-score in assay [8], in assay [9] and in assay [10] were 1.78 (inactive), -0.496 (inactive) and 1.67, respectively. Further, the composite z-score in assay [2] was -0.0061.

`COC(=O)[C@@]1(Cc2ccc(OC)cc2)[C@H]2c3cc(C(=O)N(C)C)n(Cc4cc(C)n(C)n4)c3C[C@H]2CN1C(=O)c1ccccc1`: the z-score is -1.82 (inactive) in assay [1]; 2.11 (inactive) in [3]; 0.498 (inactive) in assay [4]; 1.45 (inactive) in [5]; 0.544 (inactive) in [6]; 0.355 in assay [7]. Besides, the z-score is 0.27 (inactive) in [8], -1.52 (inactive) in assay [9] and -3.56 in assay [10]. Further, the composite z-score in [2] amounted to 0.396.

Turning to `CC(C)(C)OC(=O)CC[C@]1(C(=O)N2CCCCC2)N=C(c2ccc(OCCCO)cc2)O[C@H]1c1ccccc1CN=[N+]=[N-]`, the z-score in assay [1] was 2.54 (inactive); in [3] it was 21.9 (active); in assay [4], 4.95 (inactive); in assay [5] it was 0.768 (inactive); in assay [6], 0.158 (inactive); in [7] it was 1.89. In addition, the z-score in assay [8] is -0.683 (inactive); in assay [9], 1.56 (inactive); in assay [10], 0.95. This compound also registered a composite z-score in assay [2] of 1.66.

In the case of `CCCCC=C[C@@H](NC(=O)CCc1ccccc1)c1ccccc1`, the z-score was -2.27 (inactive) in [1]; 1.36 (inactive) in assay [3]; 0.592 (inactive) in [4]; -0.985 (inactive) in [5]; 1.28 (inactive) in assay [6]; -0.0113 in [7]. Also, the z-score was -0.753 (inactive) in assay [8], -0.487 (inactive) in assay [9] and 0.736 in [10]. The composite z-score in assay [2] was 0.396.

Turning to `COCCCNC(=O)[C@]1(CCS(=O)(=O)c2ccccc2)N=C(c2ccc(OCCCO)cc2)O[C@@H]1c1ccccc1`, the z-score in assay [1] was 0.664 (inactive); in assay [3], 26 (active); in [4], 9.64 (active); in assay [5], 2.14 (inactive); in assay [6] it was 1.82 (inactive); in assay [7], -0.108. For the same compound, the z-score in [8] is -0.0777 (inactive); in [9], 1.72 (inactive); in assay [10] it was 0.88. Also, the composite z-score in [2] is 1.12.

As for `COCCCNC(=O)[C@@H]1c2ccccc2C(=O)N(Cc2cc(F)cc(C(F)(F)F)c2)[C@H]1c1ccc(CO)cc1`, the z-score in assay [1] is -0.0134 (inactive); in assay [3] it was 1.49 (inactive); in assay [4] it was 0.35 (inactive); in assay [5], 0.62 (inactive); in assay [6], 0.0592 (inactive); in assay [7], -0.731. In addition, the z-score in assay [8] is 0.193 (inactive); in assay [9] it was 0.401 (inactive); in [10] it was 0.774. The same compound returned a composite z-score in assay [2] of -0.25.

In the case of `C#CCOC(=O)N[C@H](C=CCCCC)c1ccccc1`, the z-score in assay [1] is -0.288 (inactive); in assay [3] it was 0.801 (inactive); in assay [4], 0.852 (inactive); in [5], 0.599 (inactive); in assay [6], 0.715 (inactive); in [7], -0.469. Moreover, the z-score was 0.877 (inactive) in [8], -0.194 (inactive) in [9] and -0.212 in assay [10]. Further, the composite z-score in assay [2] was found to be 0.289.
